{"source": "PubChem BioAssay (NCATS)", "note": "Calls of active or inactive are those of the source. No rule for the calls is given here.", "data": [{"conditions": "Ebola virus entry assay, blue channel fluorescence", "values": [{"smiles": "C1CCC(C(CC2CCCCN2)C2CCCCC2)CC1", "note": "(centres undefined)", "AC50": "1.78 µM (active)"}, {"smiles": "CN(C)CCCOc1nn(Cc2ccccc2)c2ccccc12", "AC50": "7.94 µM (active)"}, {"smiles": "CCCCCCCCCCOCC(O)CN", "note": "(centres undefined)", "AC50": "4.47 µM (active)"}, {"smiles": "C[C@H]1O[C@@H](O[C@H]2CC[C@@]3(C)[C@H](CC[C@@H]4[C@@H]3C[C@@H](O)[C@]3(C)[C@@H](C5=CC(=O)OC5)CC[C@]43O)C2)C[C@H](O)[C@@H]1O[C@H]1C[C@H](O)[C@H](O[C@H]2C[C@H](O)[C@H](O[C@@H]3O[C@H](CO)[C@@H](O)[C@H](O)[C@H]3O)[C@@H](C)O2)[C@@H](C)O1", "AC50": "1.58 µM (active)"}, {"smiles": "CN1CCC(=C2c3ccccc3CC(=O)c3sccc32)CC1", "AC50": "31.6 µM (active)"}, {"smiles": "CC(=O)NC(Cc1ccccc1)C(=O)O", "note": "(centres undefined)", "outcome": "inactive"}, {"smiles": "CCCCC[C@H](O)C=C[C@H]1[C@H](O)CC(=O)[C@H]1CC=CCCCC(=O)O", "AC50": "8.91 µM (active)"}, {"smiles": "CCOC(=O)Cn1cccc1-c1nc(-c2ccc(OC)cc2)c(-c2ccc(OC)cc2)s1", "AC50": "0.708 µM (active)"}, {"smiles": "Cc1ccc(N(CC2=NCCN2)c2cccc(O)c2)cc1", "AC50": "35.5 µM (active)"}, {"smiles": "Nc1c2c(nc3c1CCC3)CCCC2", "AC50": "28.2 µM (active)"}, {"smiles": "COc1cccc2c1C(=O)c1c(O)c3c(c(O)c1C2=O)C[C@@](O)(C(C)=O)C[C@@H]3O[C@H]1C[C@H](N)[C@H](O)[C@H](C)O1", "AC50": "5.01 µM (active)"}, {"smiles": "O=C(O)c1cn(-c2ccc(F)cc2)c2cc(N3CCNCC3)c(F)cc2c1=O", "outcome": "inactive"}, {"smiles": "C[C@@H]1CN(CCCn2c3ccccc3c3ccccc32)C[C@H](C)N1", "AC50": "3.16 µM (active)"}, {"smiles": "OCc1cc(C(O)CNCCCCCCOCCCCc2ccccc2)ccc1O", "note": "(centres undefined)", "AC50": "7.94 µM (active)"}, {"smiles": "COc1ccc(CCN2CCC(Nc3nc4ccccc4n3Cc3ccc(F)cc3)CC2)cc1", "AC50": "5.01 µM (active)"}, {"smiles": "NC(=NCCCCCCN=C(N)/N=C(\\N)Nc1ccc(Cl)cc1)/N=C(\\N)Nc1ccc(Cl)cc1", "AC50": "39.8 µM (active)"}, {"smiles": "O=C(c1ccc(F)cc1)C1CCN(CCn2c(=O)[nH]c3ccccc3c2=O)CC1", "AC50": "28.2 µM (active)"}, {"smiles": "CCN(CC)CCOc1ccc(Cc2ccccc2)cc1", "AC50": "7.94 µM (active)"}, {"smiles": "CN(C)CC/C=C1\\c2ccccc2Sc2ccc(Cl)cc21", "AC50": "3.16 µM (active)"}, {"smiles": "CCO[C@@H]1O[C@H](C(COCc2ccccc2)OCc2ccccc2)[C@H](OCc2ccccc2)[C@H]1O", "note": "(some centres undefined)", "AC50": "31.6 µM (active)"}, {"smiles": "CN(C)C(=S)SC(=S)N(C)C", "AC50": "5.62 µM (active)"}, {"smiles": "CN1CCN(C2Cc3ccccc3Sc3ccc(Cl)cc32)CC1", "note": "(centres undefined)", "AC50": "5.01 µM (active)"}, {"smiles": "CC(=O)c1ccc2c(c1)N(CCCN(C)C)c1ccccc1S2", "AC50": "12.6 µM (active)"}, {"smiles": "CCN1C(=O)c2ccccc2C1Nc1ccc(OCCN2CCCCC2)cc1", "note": "(centres undefined)", "AC50": "12.6 µM (active)"}, {"smiles": "O=C(CCCN1CCN(c2ccc(F)cc2)CC1)NC1c2ccccc2CSc2ccccc21", "note": "(centres undefined)", "AC50": "8.91 µM (active)"}, {"smiles": "CCN(CC)CCOc1ccc(C(O)(Cc2ccc(Cl)cc2)c2ccc(C)cc2)cc1", "note": "(centres undefined)", "AC50": "2.51 µM (active)"}, {"smiles": "OCCN1CCN(CCCN2c3ccccc3C=Cc3ccccc32)CC1", "AC50": "14.1 µM (active)"}, {"smiles": "CC1=C(C(=O)OC(C)C)C(c2cccc([N+](=O)[O-])c2)C(C(=O)OC2CN(C(c3ccccc3)c3ccccc3)C2)=C(N)N1", "note": "(centres undefined)", "AC50": "39.8 µM (active)"}, {"smiles": "O=C(NC1CCN(CCc2c[nH]c3ccccc23)CC1)c1ccccc1", "AC50": "25.1 µM (active)"}, {"smiles": "O=C(CCCN1CC=C(n2c(=O)[nH]c3ccccc32)CC1)c1ccc(F)cc1", "AC50": "17.8 µM (active)"}, {"smiles": "CC(CC1c2ccccc2CCc2ccccc21)CN(C)C", "note": "(centres undefined)", "AC50": "6.31 µM (active)"}, {"smiles": "CCCC(=O)O[C@]1(C(=O)CC)CC[C@H]2[C@@H]3CCC4=CC(=O)CC[C@]4(C)[C@H]3[C@@H](O)C[C@@]21C", "outcome": "inactive"}, {"smiles": "CCCCCCCCCCCCCCCC[N+](C)(C)Cc1ccccc1", "AC50": "31.6 µM (active)"}, {"smiles": "O=C1OC2(c3ccccc31)c1cc(I)c(O)c(I)c1Oc1c2cc(I)c(O)c1I", "outcome": "inactive"}, {"smiles": "CN1C[C@H](C(=O)N[C@]2(C)O[C@@]3(O)[C@@H]4CCCN4C(=O)[C@H](Cc4ccccc4)N3C2=O)C[C@@H]2c3cccc4[nH]cc(c34)C[C@H]21", "AC50": "28.2 µM (active)"}, {"smiles": "CCN(CC)CCOc1ccccc1C(=O)CCc1ccccc1", "AC50": "15.8 µM (active)"}, {"smiles": "CCC(CN)=C(c1ccccc1)c1ccccc1", "AC50": "17.8 µM (active)"}, {"smiles": "CN(C)CCOC(c1ccccc1)c1ccc(Br)cc1", "note": "(centres undefined)", "AC50": "11.2 µM (active)"}, {"smiles": "COc1cccc(N(C)C(=S)Oc2ccc3c(c2)CCCC3)n1", "AC50": "17.8 µM (active)"}]}]}
